Shown are actives, neighbours in structure and some others; about 4.7% of the full set was active somewhere.
D1 potentiator: potentiators of human D1 dopamine receptor; P21728; HEK293 TREx D1 cells, calcium flux, dopamine EC20 potentiation; potentiation, % at 10 µM; 360,000 tested, 0.036% active; in the data active = potentiation above about 30%
Target sequence (P21728 whole entry, looked up): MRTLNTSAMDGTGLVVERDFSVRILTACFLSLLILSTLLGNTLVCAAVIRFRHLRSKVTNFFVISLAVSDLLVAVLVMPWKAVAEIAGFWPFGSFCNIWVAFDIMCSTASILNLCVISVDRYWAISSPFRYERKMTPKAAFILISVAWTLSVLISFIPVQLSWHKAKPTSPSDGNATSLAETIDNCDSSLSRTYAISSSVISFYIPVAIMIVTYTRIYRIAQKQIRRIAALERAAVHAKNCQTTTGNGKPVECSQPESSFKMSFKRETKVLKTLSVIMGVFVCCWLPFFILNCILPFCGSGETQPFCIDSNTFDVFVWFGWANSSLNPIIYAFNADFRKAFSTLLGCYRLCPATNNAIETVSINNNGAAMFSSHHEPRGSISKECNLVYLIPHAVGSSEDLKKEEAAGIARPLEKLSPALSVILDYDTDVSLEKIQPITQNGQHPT
D1 ag: agonists of human D1 dopamine receptor | HEK293 T-REx D1 cells, calcium flux, agonist mode | activation, % at 2 µM | 360,000 tested, 1% active | P21728
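Inducible HEK293 T-REx D1 cells, force-coupled to calcium signalling, were plated at 4000 cells/well with tetracycline and held overnight at 30 C. After no-wash calcium dye loading, compound-evoked calcium rise over 180 s flagged agonists.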
D1 antag: blocks dopamine activation of the human D1 receptor | P21728 | AID 504652 | 360,000 tested, 3.2% active | activity change, negative = inhibition, % at 10 µM | HEK293 TREx D1 cells, calcium flux, dopamine EC80; hits give low values; in the data active = activity change below about -30%
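Antagonism measured as reduced calcium response to an EC80 dopamine addition following 180 s compound pre-read; cells were inducible HEK293 Trex D1 plated overnight at 30 C, read kinetically at 1 cycle/sec.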
TRHR PAM: allosterically enhances the human TRH receptor; enhancement, % at 2 µM; TRHR cells, fluo-8 calcium fluorescence, EC20 TRH enhancement; 360,000 tested, 0.66% active; in the data active = enhancement above about 30%
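Enhancer read-out: after compound pinning and an initial kinetic agonist-mode read, an EC20 of TRH (10 nM final) was injected and fluo-8 calcium signal (Ex 480/Em 530) followed at 1 s/cycle for 100 cycles in TRHR-expressing cells.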
TRHR ag: TRH receptor (human) agonism; activation, % at 2 µM; TRHR cells, calcium flux fluo-8, FDSS agonist mode; AID 493084; 360,000 tested, 0.18% active
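Agonist-mode FDSS calcium read (Ex 480/Em 530, 1 s cycles) in 1536-well TRHR cells with fluo-8 dye, after 10-cycle baseline and 23 nL compound addition; TRH at EC20 (10 nM final) added afterwards for the enhancer phase.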
Of the large screens only hits and unclear results are named; the others gave an inactive call; ! = not active in a repeat. Rule as the data show it, unless noted: active = activation above about 30%; inactive = the rest.

Cc1ccc(NC(=O)c2cc([N+](=O)[O-])ccc2NCc2cccnc2)cc1	D1 antag -35.9
Cc1cc2ccc3ccccc3c2cc1CN(C)C	D1 antag -43
CCOc1ccc(N2C(=O)/C(=C\c3ccc(OC)c(O)c3)S(=O)(=O)C2c2cccc([N+](=O)[O-])c2)cc1 (stereo not given)	D1 antag -73
CCOc1cc(Cl)c(S(=O)(=O)n2cc(C)nc2CC)cc1Cl	none
COc1ccc([C@]23Cc4cc(OC)c(OC)cc4C(O2)C2=C(CCCC2=O)O3)cc1	none
COC(=O)c1ccccc1NC(=O)C1CCCN(c2nnc(C)c3c(C)n(-c4ccccc4)nc23)C1 (stereo not given)	none
O=C(COc1ccc(Cl)cc1)OCc1cc(=O)n2nc(C3CCCCC3)sc2n1	none
O=C(c1ccccc1)c1ccc(OCC(O)CNCc2ccc(Cl)cc2)cc1 (stereo not given)	D1 ag 75
COc1ccc2cc(CN(CC3CCCO3)C(=O)Nc3ccccc3OC)c(=O)[nH]c2c1 (stereo not given)	none
O=C(c1ccc2c(c1)N(Cc1cccc(Cl)c1)C(=O)c1ccccc1S2(=O)=O)N1CCC(Cc2ccccc2)CC1	D1 antag -34
Fc1ccc(CSc2ccc(-c3ccco3)nn2)cc1	D1 antag -85
CN(C)S(=O)(=O)c1cccc(C(=O)Nc2cc(Cl)ccc2O)c1	none
COc1ccc(C(CNC(=O)CNC(=O)c2ccccc2Cl)N2CCCC2)cc1 (stereo not given)	none
O=C(Nc1cccc(C(F)(F)F)c1)C1CCN(S(=O)(=O)c2ccc(N3CCCC3=O)cc2)CC1	D1 antag -47
O=C(c1ccccc1)c1c[nH]c(C(=O)NNc2cccc(Cl)n2)c1	none
CC(=O)Nc1cc(C(F)(F)F)ccc1Oc1cccc(Br)c1	D1 ag 30
CCS(=O)(=O)N1CCc2cc(C(=O)N3CCN(c4ccccc4)CC3)ccc21	none
COc1ccc(S(=O)(=O)NCCc2cn3ccsc3n2)cc1OC	none
Cc1ccccc1C(=O)NC1CCN(Cc2nnnn2CCc2ccccc2)CC1	none
Cc1ccc(-n2c(Cc3cccn3C)nnc2SCC(=O)Nc2nnc(C)s2)cc1	none
Cc1ccc(CONC(=O)c2ccc(C)cc2)cc1	D1 antag -30.3
O=C(COC(=O)c1n[nH]c2ccccc12)NCCc1ccc(Cl)cc1	D1 antag -30 (no result: D1 potentiator)
Cc1ccc(C2CC(c3cccs3)=NN2S(=O)(=O)c2ccc(C)cc2)cc1 (stereo not given)	D1 antag -33
CCc1ccc(CNC(=O)C2CCCN(S(=O)(=O)c3ccc4c(ccn4C)c3)C2)cc1 (stereo not given)	none
Cc1ccc2nc(NCc3ccccc3)c(C=NCc3ccccc3)c(=O)n2c1	none
Cc1ccc(NC(=S)NCc2cccs2)cc1	none
Cc1cccc(C)c1NC(=O)c1cc(S(=O)(=O)N2CCc3ccccc3C2)ccc1F	none
Cc1ccc(N2CC(NC(=O)c3ccc(S(=O)(=O)N4CCOCC4)cc3)CC2=O)cc1C (stereo not given)	none (no result: D1 antag)
COC(=O)c1ccc(C)c(NC(=O)c2nn(C)c(=O)c3ccccc23)c1	none
CCOc1ccc(-c2cc(NC(=O)c3c(F)cccc3F)c(C(=O)O)s2)cc1	D1 antag -49
Cc1cc2c(s1)c1cnn(Cc3ccc(C(C)(C)C)cc3)c(=O)c1n2C	none
Cc1ccc(C)c(N2CCN(CCCNC(=O)Cn3cc4c(n3)CCCCC4)CC2)c1	D1 ag 33
CCC(C)NC(=O)CSc1nc2c(sc3ccccc32)c(=O)n1Cc1ccccc1Cl (stereo not given)	none
COc1ccc(C(=O)c2ccc(N(C)C)cc2)c(OC)c1	none
CCOc1ccccc1CNC(=O)CN(c1ccc(C)cc1)S(=O)(=O)N(C)C	none
Nn1c(Cc2ccccc2F)nnc1SCCOc1ccc(Cl)cc1	D1 antag -39.3
O=C(NCCc1ccccc1)/C(=C\c1cccc([N+](=O)[O-])c1)NC(=O)c1ccco1	D1 antag -34
COc1ccc(-n2ncc(C(=O)N3CCN(C4CCCCC4)CC3)c2C2CCN(C(=O)OC(C)(C)C)CC2)cc1	none
COCC(=O)Nc1nnc(C2CCCCC2)s1	none
Cc1cc2c(s1)Nc1ccccc1N=C2N1CCN(C)CC1	D1 antag -89 (no result: D1 potentiator, D1 ag)
COc1ccc(Cl)c(NC(=O)NCCN2CCN(c3ccccc3)CC2)c1	D1 antag -65
Nc1nonc1C(=O)NCCNCc1cc(Br)ccc1OCc1ccc(F)cc1	D1 antag -37
CSc1ccc(CCNC(=O)c2ccc3c(c2)nc2n3CCC(C)C2)cc1 (stereo not given)	none
COc1ccccc1C(=O)Nc1c(C(=O)N(CCN(C)C)Cc2ccco2)oc2ccccc12	D1 ag 46!, D1 antag -38!
O=C(c1ccc(Cl)cc1)c1c[nH]c(C(=O)NNc2cccc(Cl)n2)c1	D1 antag -31.4
O=C(Nc1ccc([N+](=O)[O-])cc1)c1ccccc1F	none
CCOc1cccc2cc(-c3nc4sc5c(c4c(=O)[nH]3)CCC(C(C)(C)C)C5)c(=O)oc12 (stereo not given)	none
COC(=O)c1sc(S(=O)(=O)N2CCCCC2C)c(C(=O)OC)c1C (stereo not given)	D1 antag -59
O=C(CCn1cnc2ccccc21)N=Nc1c(O)[nH]c2ccccc12	D1 antag -77
COc1ccc(S(=O)(=O)NC(N)=NCCc2ccccc2OC)cc1	D1 antag -53
Cc1ccc(NC(=S)NCC2CCN(C(C)c3ccccc3)C2)cc1C (stereo not given)	D1 antag -63
CC1CC(C)CN(CCCNC(=O)c2csc3c2CCCC3)C1 (stereo not given)	TRHR PAM 36
COc1ccc(OC)c(CNc2ccc3c(c2)CCC3)c1	TRHR PAM 35
Cc1cccc(C(=O)Nc2cccc(OCc3cc(=O)n4c(C)csc4n3)c2)c1	none
COc1ccc(CC(=O)Nc2cc(S(=O)(=O)N3CCCCC3)ccc2C)cc1	none
CC(=Nc1ccc(Br)cc1)c1sc2ccccc2c1O	D1 ag 62.3
CC(Oc1ccc(Cl)cc1)C(=O)Nc1ccc(S(=O)(=O)N2CCOCC2)cc1 (stereo not given)	D1 ag 47
Cn1nc(C(F)(F)F)c(-c2ccc(Br)cc2)c1NC(=O)Nc1ccc(F)cc1F	D1 antag -34
Cc1ccc(NC(=O)Cn2cc(C(=O)C3CC3)c3ccccc32)c(C)c1	TRHR PAM 36!
CC(C)Oc1ccc(CNC(=O)c2ccccc2NC(=O)c2nsc3ccccc23)cc1	none
COc1ccc(NC(=O)c2ccc(COc3ccccc3Br)o2)cc1OC	D1 antag -37
O=C(Nc1ccc(-c2nc3ccccc3[nH]2)cc1)c1ccco1	D1 antag -46
CC(C)(C)[C@H]1C=C(C(N)=O)O[C@@H](OCc2ccc(CO)cc2)C1	D1 antag -31
O=C(CNc1ccccc1Cl)Nc1cc(S(=O)(=O)N2CCOCC2)ccc1Cl	D1 antag -33
COC(=O)c1cn(NC(=O)/C=C/c2ccc(OC)c(OC)c2)c(=O)c2ccccc12	D1 antag -74
N#C/C(=C/c1cn(Cc2ccc(F)cc2)c2ccccc12)C(=O)Nc1cccc(Cl)c1	none
O=C(Nc1ccc(S(=O)(=O)N2CCCCCC2)cc1)c1[nH]ncc1[N+](=O)[O-]	D1 antag -34

Screens deposited in PubChem by National Center for Advancing Translational Sciences (NCATS).
